Outcome and AC50 data for eight compounds are collected here from PubChem BioAssay (EPA / NIEHS).

Test [1] in a line: ATG_E_Box_CIS: Attagene CIS-FACTORIAL HepG2 Assay for human Enhancer Box (E-box) (AID 2282936). Conditions: HepG2 E-box cis-reporter transcription, actives raise or lower the signal. Put shortly: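 Cells: HepG2 (human liver), transient MRTU transfection. Exposure 24 h. RNA → oligo(dT) RT → PCR → 6-FAM label → HpaI → CE. Activity fitted both directions relative to DMSO.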
A short description of test [2]: ATG_M_61_CIS: Attagene CIS-FACTORIAL HepG2 Assay for M61 Transcription Factor (Internal Marker) (AID 2282937). Conditions: HepG2 Attagene CIS-FACTORIAL M61 internal marker reporter; actives raise or lower the signal. The procedure, abridged: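 Readout: fluorescent reporter mRNA fragments resolved by capillary electrophoresis after RT-PCR. Transiently transfected human HepG2 cells carried MRTU constructs reporting endogenous TF activity; 24 h chemical exposure; gain or loss of signal fitted relative to DMSO.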

Test [3] is described as follows: ATG_EGR_CIS: Attagene CIS-FACTORIAL HepG2 Assay for human Early Growth Response 1 (EGR1) (AID 2282938). Conditions: HepG2 Attagene CIS-FACTORIAL EGR reporter mRNA; actives raise or lower the signal. The procedure, abridged: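 Read-out: fluorescent reporter-mRNA fragments resolved by capillary electrophoresis after RT-PCR, 24 h post-dose in transiently transfected HepG2. Endogenous transcription-factor activity reported via cis-element-regulated reporter units; gain or loss fitted relative to DMSO.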

A short description of test [4]: ATG_M_19_CIS: Attagene CIS-FACTORIAL HepG2 Assay for M19 Transcription Factor (Internal Marker) (AID 2282939). Conditions: HepG2 Attagene CIS-FACTORIAL M19 internal marker reporter; actives raise or lower the signal. Put shortly: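 Chemical-treated HepG2 (24 h) with MRTU constructs; reporter transcripts detected by fluorescent RT-PCR fragment analysis on capillary electrophoresis. Internal background marker, DMSO as baseline.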

Test [5] is described as follows: ATG_Ets_CIS: Attagene CIS-FACTORIAL HepG2 Assay for human Erythroblast Transformation Specific (ETS) (AID 2282941). Conditions: HepG2 ETS cis-reporter transcription, actives raise or lower the signal. The procedure, abridged: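 Steps: transfect HepG2 with multiple reporter units; treat compound 24 h; isolate RNA, DNase-treat, reverse-transcribe; PCR-amplify, label with 6-FAM, digest with HpaI; separate by capillary electrophoresis. Activity fitted both directions versus DMSO.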

In test [6] the target is Hepatocyte nuclear factor 3-beta (Homo sapiens) (UniProt Q9Y261). Put plainly: ATG_FoxA2_CIS: Attagene CIS-FACTORIAL HepG2 Assay for human Forkhead box A2 (FOXA2) (AID 2282942). Conditions: HepG2 cis-reporter transcription factor activity, 24 h; actives raise or lower the signal. The procedure, abridged: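 Readout: fluorescent reporter transcripts resolved by capillary electrophoresis after RT-PCR. Transiently transfected HepG2, 24 h compound exposure, endogenous TF activity at cis promoter elements. Gain or loss of signal fitted relative to DMSO.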

A short description of test [7]: ATG_FoxO_CIS: Attagene CIS-FACTORIAL HepG2 Assay for human Forkhead box O (FoxO) (AID 2282943). Conditions: HepG2 Attagene cis-reporter, FoxO element, mRNA; actives raise or lower the signal. The procedure, abridged:
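Human hepatoma HepG2 cells carry transiently introduced reporter transcription units controlled by cis promoter elements. Chemical treatment lasted 24 h, and mRNA signal was compared with DMSO.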

A short description of test [8]: ATG_GATA_CIS: Attagene CIS-FACTORIAL HepG2 Assay for human GATA Binding Protein (AID 2282944). Conditions: HepG2 GATA cis-element reporter, Attagene multiplex mRNA; actives raise or lower the signal. Put shortly: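 Transfected cis-reporter HepG2 cells were treated with chemicals for 24 hours. Total RNA was then converted to cDNA, amplified with reporter-specific primers and analysed by fluorescent capillary electrophoresis, using DMSO-treated wells as baseline.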

A short description of test [9]: ATG_GLI_CIS: Attagene CIS-FACTORIAL HepG2 Assay for human Zinc Finger Protein GLI1 (AID 2282945). Conditions: HepG2, Attagene cis-factorial reporter mRNA, GLI element; actives raise or lower the signal. The procedure, abridged: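 Bidirectional curve fits relative to DMSO, using reporter mRNA levels from RT-PCR plus capillary electrophoresis. Cells were HepG2 transiently carrying cis-regulated reporter constructs, harvested 24 h after dosing.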

Test [10] addresses Bile acid receptor (Homo sapiens) (UniProt Q96RI1). The test is described as follows: ATG_IR1_CIS: Attagene CIS-FACTORIAL HepG2 Assay for human Nuclear Receptor Subfamily 1 Group H Member 4 (NR1H4), IR1 submotif (AID 2282946). Conditions: IR1 reporter transcription, actives raise or lower the signal. Put shortly: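 Cells (human HepG2) carry transiently transfected cis-promoter reporter transcription units. Compounds are incubated 24 h, total RNA is reverse-transcribed and amplified, and labelled fragments are resolved by capillary electrophoresis. Curves use DMSO as baseline.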

Test [11] is described as follows: ATG_ISRE_CIS: Attagene CIS-FACTORIAL HepG2 Assay for human Interferon Regulatory Factor 1 (IRF1) binding to an Interferon-Stimulated Response Element (ISRE) (AID 2282948). Conditions: HepG2 ISRE cis-reporter (Attagene), mRNA transcription readout; actives raise or lower the signal. The procedure, abridged: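 Transfected HepG2 (multiple reporter transcription units, cis elements) dosed 24 h. RNA → oligo(dT) RT → PCR → 6-FAM primer extension → HpaI → CE. DMSO = negative control/baseline.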

The nature of test [12]: ATG_M_32_CIS: Attagene CIS-FACTORIAL HepG2 Assay for M32 Transcription Factor (Internal Marker) (AID 2282949).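 Also: background control marker of the multiplexed CIS panel rather than a real target.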 Conditions: HepG2 Attagene cis-factorial M32 reporter, mRNA; actives raise or lower the signal. Put shortly: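 HepG2 cells transiently transfected with multiplexed cis-regulated reporter units, dosed 24 h. Reporter mRNA quantified by RT-PCR, 6-FAM labelling, HpaI digestion and capillary electrophoresis; bidirectional fit vs DMSO.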

The nature of test [13]: ATG_M_06_CIS: Attagene CIS-FACTORIAL HepG2 Assay for M06 Transcription Factor (Internal Marker) (AID 2282950). Conditions: HepG2 Attagene CIS-FACTORIAL M06 internal marker reporter; actives raise or lower the signal. Put shortly:
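Cells (HepG2, transiently carrying cis-driven reporter units) receive chemical for 24 h before RNA isolation. Reporter cDNA is PCR-amplified, FAM-labelled by primer extension, HpaI-digested and sized on a capillary analyser.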

Test [14] concerns the target Hypoxia-inducible factor 1-alpha (Homo sapiens) (UniProt Q16665). Put plainly: ATG_HIF1a_CIS: Attagene CIS-FACTORIAL HepG2 Assay for human Hypoxia Inducible Factor 1 (HIF1A) (AID 2282951). Conditions: HepG2 Attagene cis-factorial HIF1a reporter transcription; actives raise or lower the signal. Put shortly:
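RT-PCR/capillary electrophoresis fluorescence readout of reporter transcripts from endogenous-TF-driven cis elements in transfected HepG2 cells, 24 h exposure; activity fitted in both directions against DMSO controls.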

The target of test [15] is Hepatocyte nuclear factor 6 (Homo sapiens) (UniProt Q9UBC0). The test is described as follows: ATG_HNF6_CIS: Attagene CIS-FACTORIAL HepG2 Assay for human Hepatocyte Nuclear Factor 6 (HNF6) (AID 2282952). Conditions: HepG2 Attagene cis-factorial HNF6 reporter transcription; actives raise or lower the signal. Put shortly:
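HepG2 cells transiently transfected with cis-element-driven multiple reporter transcription units, dosed 24 h; reporter mRNA quantified by RT-PCR, FAM primer extension, HpaI digestion and capillary electrophoresis; bidirectional fit versus DMSO baseline.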

In test [16] the target is Heat shock factor protein 1 (Homo sapiens) (UniProt Q00613). Put plainly: ATG_HSE_CIS: Attagene CIS-FACTORIAL HepG2 Assay for human Heat Shock Transcription Factor 1 (HSE) (AID 2282953). Conditions: HepG2 HSE cis-reporter, Attagene RNA transcription; actives raise or lower the signal. Put shortly:
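Liver-derived HepG2 cells carry transiently introduced multiple reporter units governed by cis promoters. Reporter RNA measured 24 h post-dose through reverse transcription, PCR amplification, fluorescent labelling and capillary electrophoresis, normalised to DMSO.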

A short description of test [17]: ATG_MRE_CIS: Attagene CIS-FACTORIAL HepG2 Assay for human Metal Responsive Element (MRE) (AID 2282954). Conditions: HepG2 MRE cis-reporter transcription, Attagene multiplex; actives raise or lower the signal. The procedure, abridged: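 Transient MRTU transfection of HepG2 (FuGene 6); 24 h dosing; total RNA → oligo(dT) RT, PCR, 6-FAM primer extension, HpaI cut, CE. Bidirectional fit vs DMSO.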

Test [18] is described as follows: ATG_PBREM_CIS: Attagene CIS-FACTORIAL HepG2 Assay for human Phenobarbital-responsive Enhancer Module (PBREM) (AID 2282955). Conditions: HepG2 PBREM cis-reporter, Attagene multiplexed transcription; actives raise or lower the signal. The procedure, abridged: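 Reporter mRNA read by RT-PCR, 6-FAM primer extension, HpaI digestion and capillary electrophoresis. Transfected HepG2 cells, 24 h compound exposure. Gain or loss of signal fitted bidirectionally relative to DMSO baseline.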

A short description of test [19]: ATG_GRE_CIS: Attagene CIS-FACTORIAL HepG2 Assay for human Glucocorticoid Response Elements (GRE) (AID 2282947). Conditions: HepG2 GRE cis-reporter, Attagene multiplex mRNA; actives raise or lower the signal. The procedure, abridged: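 Transient MRTU transfection of human HepG2 liver cells; cis-regulated reporters report endogenous factors. 24 h dosing → RNA isolation → RT-PCR → 6-FAM primer extension → HpaI cut → CE fragment analysis. Bidirectional fit, DMSO negative control.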

Test [20] is described as follows: ATG_ERE_CIS: Attagene CIS-FACTORIAL HepG2 Assay for Estrogen Response Element (ERE) (AID 2282940). Conditions: HepG2 ERE cis-reporter, Attagene RNA transcript; actives raise or lower the signal. Put shortly: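 Human liver cells (HepG2) bearing transiently transfected, promoter-regulated reporter units were exposed 24 h. Reporter mRNA induction was detected by capillary electrophoresis of labelled RT-PCR products and fitted bidirectionally to DMSO.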

Activity calls are given as the source filed them. The calls were made as follows: active = hit-call score of the fitted dose curve at least 0.9, where 1 is the maximum; inactive = score below 0.9.

Sequence of Heat shock factor protein 1 (Homo sapiens) (Q00613 whole entry, looked up): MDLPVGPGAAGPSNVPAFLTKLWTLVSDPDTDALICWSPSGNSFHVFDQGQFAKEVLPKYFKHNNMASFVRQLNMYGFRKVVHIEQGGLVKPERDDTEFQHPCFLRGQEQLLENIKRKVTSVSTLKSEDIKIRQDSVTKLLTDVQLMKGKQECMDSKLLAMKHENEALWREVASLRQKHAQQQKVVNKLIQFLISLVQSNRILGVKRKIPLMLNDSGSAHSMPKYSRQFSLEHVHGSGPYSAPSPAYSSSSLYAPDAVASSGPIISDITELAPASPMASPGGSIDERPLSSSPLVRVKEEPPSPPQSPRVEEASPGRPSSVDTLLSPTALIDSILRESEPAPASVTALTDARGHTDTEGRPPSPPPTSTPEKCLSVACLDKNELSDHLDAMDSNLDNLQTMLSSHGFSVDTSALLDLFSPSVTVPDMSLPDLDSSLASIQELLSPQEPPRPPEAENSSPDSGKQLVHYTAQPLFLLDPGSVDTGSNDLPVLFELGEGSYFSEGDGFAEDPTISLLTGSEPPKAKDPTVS
Sequence of Hepatocyte nuclear factor 6 (Homo sapiens) (Q9UBC0 whole entry, looked up): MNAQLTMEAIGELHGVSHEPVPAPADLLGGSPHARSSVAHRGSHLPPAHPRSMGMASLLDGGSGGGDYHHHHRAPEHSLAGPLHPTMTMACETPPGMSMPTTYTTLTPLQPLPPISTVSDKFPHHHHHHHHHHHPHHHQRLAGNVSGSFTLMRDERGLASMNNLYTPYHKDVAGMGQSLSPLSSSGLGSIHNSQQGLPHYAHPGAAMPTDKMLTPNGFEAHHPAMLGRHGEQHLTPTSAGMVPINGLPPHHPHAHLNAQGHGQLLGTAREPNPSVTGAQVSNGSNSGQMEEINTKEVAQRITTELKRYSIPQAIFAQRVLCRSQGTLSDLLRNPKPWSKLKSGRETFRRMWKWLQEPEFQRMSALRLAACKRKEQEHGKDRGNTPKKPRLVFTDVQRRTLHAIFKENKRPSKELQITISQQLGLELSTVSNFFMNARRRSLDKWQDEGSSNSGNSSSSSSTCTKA
Sequence of Bile acid receptor (Homo sapiens) (Q96RI1 whole entry, looked up, the tested form may be a part): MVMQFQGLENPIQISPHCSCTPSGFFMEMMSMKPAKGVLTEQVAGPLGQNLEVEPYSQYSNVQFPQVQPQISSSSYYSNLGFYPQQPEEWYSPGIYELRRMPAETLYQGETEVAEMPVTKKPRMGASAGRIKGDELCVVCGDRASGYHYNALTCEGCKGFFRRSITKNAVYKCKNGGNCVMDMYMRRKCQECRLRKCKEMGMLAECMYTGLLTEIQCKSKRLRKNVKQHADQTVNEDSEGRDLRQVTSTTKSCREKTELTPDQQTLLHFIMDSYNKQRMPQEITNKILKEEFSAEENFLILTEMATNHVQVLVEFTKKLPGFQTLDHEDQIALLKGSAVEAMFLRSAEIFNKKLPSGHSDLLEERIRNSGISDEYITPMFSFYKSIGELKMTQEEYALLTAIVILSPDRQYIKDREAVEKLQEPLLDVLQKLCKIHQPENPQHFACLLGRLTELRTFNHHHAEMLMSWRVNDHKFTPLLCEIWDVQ
Sequence of Hypoxia-inducible factor 1-alpha (Homo sapiens) (Q16665 whole entry, looked up): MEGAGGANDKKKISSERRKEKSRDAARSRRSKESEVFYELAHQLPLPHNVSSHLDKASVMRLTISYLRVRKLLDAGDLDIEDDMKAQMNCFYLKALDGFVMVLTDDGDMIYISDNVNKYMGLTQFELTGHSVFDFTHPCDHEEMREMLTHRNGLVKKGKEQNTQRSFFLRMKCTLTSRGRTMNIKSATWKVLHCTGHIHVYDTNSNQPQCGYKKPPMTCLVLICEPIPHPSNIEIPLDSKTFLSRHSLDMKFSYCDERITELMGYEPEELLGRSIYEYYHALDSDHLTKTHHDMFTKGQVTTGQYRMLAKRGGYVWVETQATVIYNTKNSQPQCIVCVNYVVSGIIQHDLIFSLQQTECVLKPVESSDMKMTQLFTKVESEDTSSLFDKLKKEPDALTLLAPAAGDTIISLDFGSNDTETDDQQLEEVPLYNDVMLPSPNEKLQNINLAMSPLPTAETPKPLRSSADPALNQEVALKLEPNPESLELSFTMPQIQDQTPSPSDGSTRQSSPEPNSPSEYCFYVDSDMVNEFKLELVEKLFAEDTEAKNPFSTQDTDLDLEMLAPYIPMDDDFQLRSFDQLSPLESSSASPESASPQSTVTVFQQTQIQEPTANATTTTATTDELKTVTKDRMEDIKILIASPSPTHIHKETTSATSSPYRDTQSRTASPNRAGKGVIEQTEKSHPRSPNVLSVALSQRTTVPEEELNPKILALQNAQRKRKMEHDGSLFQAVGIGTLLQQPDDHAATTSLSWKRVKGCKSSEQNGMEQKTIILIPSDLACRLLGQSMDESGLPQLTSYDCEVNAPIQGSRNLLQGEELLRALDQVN
Sequence of Hepatocyte nuclear factor 3-beta (Homo sapiens) (Q9Y261 whole entry, looked up): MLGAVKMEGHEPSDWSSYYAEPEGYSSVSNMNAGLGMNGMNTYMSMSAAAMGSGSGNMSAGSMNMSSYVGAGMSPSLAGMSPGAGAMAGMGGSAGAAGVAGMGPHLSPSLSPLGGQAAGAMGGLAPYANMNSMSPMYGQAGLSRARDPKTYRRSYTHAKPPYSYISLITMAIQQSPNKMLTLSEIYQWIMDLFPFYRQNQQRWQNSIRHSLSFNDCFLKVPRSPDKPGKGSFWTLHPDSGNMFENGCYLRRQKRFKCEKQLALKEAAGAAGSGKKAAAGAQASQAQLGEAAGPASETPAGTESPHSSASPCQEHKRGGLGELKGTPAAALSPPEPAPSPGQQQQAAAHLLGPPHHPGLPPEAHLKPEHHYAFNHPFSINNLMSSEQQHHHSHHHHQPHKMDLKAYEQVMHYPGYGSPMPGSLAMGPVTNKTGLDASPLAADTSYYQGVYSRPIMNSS

As to `Nc1ccc(-c2ccc(F)cc2)cc1`, the outcome in test [1], in [2], in test [3], in test [4], in [5] and in test [6] was inactive. For the same compound, the call in test [7], in test [8], in test [9], in test [10], in [11] and in test [12] was inactive. In addition, the compound was called inactive in test [13], in test [14], in test [15], in [16], in test [17] and in test [18].
For the compound `NC(=O)NNC(N)=O`, the outcome in test [1], in test [2], in test [3], in test [4], in [5] and in test [6] was inactive. The outcome in test [7], in test [8], in [9], in [10], in test [19] and in [11] was inactive. Besides, the compound was classed as inactive in test [13], in test [14], in [15], in test [16] and in test [17].
On to `Cc1ccc(C(C)(C)C)cc1`, for which the outcome in [1], in [2], in test [3], in test [4], in [5] and in [6] was inactive. For the same compound, the result in [7], in test [8], in [11], in test [14], in test [15] and in test [16] was inactive. In addition, the call in test [17] and in test [18] was inactive.
In the case of `NCCCN1CCN(CCCN)CC1`, the result in test [1], in test [2], in [3], in test [4], in test [5] and in [7] was inactive. Moreover, the compound was classed as inactive in test [8], in test [9], in test [19], in [11], in test [12] and in test [13]. Besides, the compound was classed as inactive in [14], in test [15], in test [16], in test [17] and in test [18].
Turning to `CC(C)(C)c1ccc(N)cc1`, the outcome in test [1], in [2], in test [3], in test [4], in [5] and in test [6] was inactive. For the same compound, the outcome in [7], in test [8], in test [9], in test [19], in test [11] and in test [12] was inactive. For the same compound, the compound was called inactive in [13], in test [14], in test [15], in test [16], in test [17] and in test [18].
Consider `OC1OCCOC1O` (stereo unspecified), for which the result in test [1], in test [2], in test [3], in [4], in test [20] and in test [5] was inactive. Moreover, the call in test [7], in test [9], in [10], in [19], in test [11] and in [12] was inactive. Besides, the compound was classed as inactive in [13], in test [14], in [15], in [16], in test [17] and in test [18].
What is called AC50 is the midpoint of the concentration-response curve, whichever way the signal moves. For `O=C(Oc1ccccc1)c1ccc2ccccc2c1O`, the AC50 in test [1] is 37.2 µM (active); in test [3], 48.7 µM (active); in test [14], 34.6 µM (active); in test [16] it was 66.2 µM (active); in test [17], 57.2 µM (active); in [18] it was 24.8 µM (active). For the same compound, the outcome in [2], in test [4], in [5], in [6], in test [7] and in test [8] was inactive. Besides, the outcome in test [9], in test [19], in test [11], in [12], in [13] and in [15] was inactive.
On to `COc1c2ccoc2cc2oc(=O)ccc12`, for which the result in test [1], in test [2], in [3], in test [4], in test [5] and in [6] was inactive. In addition, the result in test [8], in test [19], in test [11], in test [12], in [13] and in [14] was inactive. Moreover, the result in test [15], in test [16], in [17] and in test [18] was inactive.
